Among the data in PubChem BioAssay (EPA / NIEHS) are outcome and AC50 values, retold here.

SMILES strings stand for the structures. Some structures have more than one record in an assay (separate samples or runs), and their calls can disagree. The source made the active and inactive calls. Rule for the calls: active = hit-call score of the fitted dose curve at least 0.9, where 1 is the maximum; inactive = score below 0.9.

Read-out in test [1]: Collagen I, COL1A1 (gene 1277)
Briefly: BSK_hDFCGF_CollagenI: BioMAP Diversity Plus: hDFCGF Assay for Collagen I Biomarker Activity (AID 2284250). The note with it: primary human foreskin fibroblasts. In a few lines:
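ELISA read-out of Collagen I in human dermal foreskin fibroblast cultures, 24 h after dosing. Gain of signal versus DMSO vehicle defines activity.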

Read-out in test [2]: Plasminogen activator inhibitor-1 (PAI1), SERPINE1 (gene 5054)
Briefly: BSK_KF3CT_PAI1: BioMAP Diversity Plus: KF3CT Assay for Plasminogen activator inhibitor-1 (PAI1) Biomarker Activity (AID 2284252). To be noted: primary human keratinocytes with fibroblasts. In a few lines:
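Keratinocyte + dermal fibroblast co-culture (human primary); 24 h post-dose; PAI-1 by ELISA; gain-of-signal fit vs DMSO control.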

Read-out in test [3]: Monocyte Chemoattractant Protein-1 (MCP1), CCL2 (gene 6347)
The test can be described thus: BSK_IMphg_MCP1: BioMAP Diversity Plus: IMphg Assay for Monocyte Chemoattractant Protein-1 (MCP1) Biomarker Activity (AID 2284253). The note with it: primary human endothelial cells with macrophages. In a few lines: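 ELISA readout of MCP-1 at 24 hours in IMphg co-cultures of venular endothelial cells and macrophages, normalised to DMSO; parallel cultures stained with sulforhodamine B for overt cytotoxicity.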

Read-out in test [4]: Interleukin-8 (IL8), CXCL8 (gene 3576)
The test can be described thus: BSK_KF3CT_IL8: BioMAP Diversity Plus: KF3CT Assay for Interleukin-8 (IL8) Biomarker Activity (AID 2284254). To be noted: primary human keratinocytes with fibroblasts. In outline: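 IL-8 read-out: ELISA, 24 h post-dose, human skin primary co-culture (keratinocytes + foreskin fibroblasts). DMSO = baseline; positive-direction fit.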

Read-out in test [5]: Macrophage Inflammatory Protein-1 Alpha (MIP1a), CCL3 (gene 6348)
The test can be described thus: BSK_IMphg_MIP1a: BioMAP Diversity Plus: IMphg Assay for Macrophage Inflammatory Protein-1 Alpha (MIP1a) Biomarker Activity (AID 2284255). To be noted: primary human endothelial cells with macrophages. In a few lines: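 MIP-1a protein levels were quantified by ELISA after 24 h treatment of human endothelial cell–macrophage co-cultures, compared with DMSO. Parallel cultures were fixed with TCA and stained with 0.1% SRB to gauge overt cytotoxicity.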

Read-out in test [6]: Plasminogen activator inhibitor-1 (PAI1), SERPINE1 (gene 5054)
Briefly: BSK_MyoF_PAI1: BioMAP Diversity Plus: MyoF Assay for Plasminogen activator inhibitor-1 (PAI1) Biomarker Activity (AID 2284256).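 For outcome: PAI-1 protein level measured by ELISA in fibroblast cultures.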 To be noted: primary human lung fibroblasts. In outline:
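MyoF lung fibroblasts, human primary; compound 24 h; PAI-1 ELISA; positive-direction fit vs DMSO baseline; parallel SRB total-protein staining for cytotoxicity.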

Read-out in test [7]: CD69, CD69 (gene 969)
The test can be described thus: BSK_IMphg_CD69: BioMAP Diversity Plus: IMphg Assay for CD69 Biomarker Activity (AID 2284257). The note with it: primary human endothelial cells with macrophages. In outline: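 Readout is ELISA for CD69 in primary human venular endothelial cell/macrophage co-culture, taken at 24 h post-dosing. SRB staining of parallel cultures gauged overt cytotoxicity; signal increase versus DMSO defined activity.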

Read-out in test [8]: Eotaxin 3, CCL26 (gene 10344)
Briefly: BSK_BF4T_Eotaxin3: BioMAP Diversity Plus: BF4T Assay for Eotaxin 3 Biomarker Activity (AID 2284258). The note with it: primary human bronchial epithelial cells with fibroblasts. In outline:
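ELISA measurement of Eotaxin-3 after 24 h chemical exposure in a bronchial epithelial/dermal fibroblast co-culture, with DMSO as baseline. Parallel SRB staining (0.1% SRB after 10% TCA fixation, 560 nm) flagged overt cytotoxicity.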

Read-out in test [9]: Monocyte Chemoattractant Protein-1 (MCP1), CCL2 (gene 6347)
The test can be described thus: BSK_BF4T_MCP1: BioMAP Diversity Plus: BF4T Assay for Monocyte Chemoattractant Protein-1 (MCP1) Biomarker Activity (AID 2284259). The note with it: primary human bronchial epithelial cells with fibroblasts. In outline: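 MCP-1 ELISA readout taken 24 h after dosing in the BF4T system (bronchial epithelial cells plus dermal fibroblasts). Parallel SRB total-protein staining flagged cytotoxicity; DMSO served as baseline, positive fitting direction.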

Read-out in test [10]: Intercellular Adhesion Molecule 1 (ICAM1), ICAM1 (gene 3383)
Briefly: BSK_BF4T_ICAM1: BioMAP Diversity Plus: BF4T Assay for Intercellular Adhesion Molecule 1 (ICAM1) Biomarker Activity (AID 2284260). The note with it: primary human bronchial epithelial cells with fibroblasts. In a few lines:
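ICAM-1 levels measured by ELISA after 24 h chemical treatment of bronchial epithelial cell/dermal fibroblast co-cultures, read against DMSO baseline. Overt cytotoxicity checked in parallel cultures by sulforhodamine B staining.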

Read-out in test [11]: Interleukin-8 (IL8), CXCL8 (gene 3576)
The test can be described thus: BSK_MyoF_IL8: BioMAP Diversity Plus: MyoF Assay for Interleukin-8 (IL8) Biomarker Activity (AID 2284261). To be noted: primary human lung fibroblasts. In a few lines:
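Lung fibroblasts (human primary) → chemical exposure → 24 h → IL-8 measured by ELISA. Signal increase scored versus DMSO control.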

Read-out in test [12]: CD90, THY1 (gene 7070)
The test can be described thus: BSK_BF4T_CD90: BioMAP Diversity Plus: BF4T Assay for CD90 Biomarker Activity (AID 2284262). To be noted: primary human bronchial epithelial cells with fibroblasts. In a few lines: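 CD90 levels by ELISA after 24 h treatment of human bronchial epithelial cell/dermal fibroblast cultures, analysed versus DMSO. Overt cytotoxicity checked in parallel cultures by sulforhodamine B staining.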

Read-out in test [13]: Interleukin-8 (IL8), CXCL8 (gene 3576)
The test can be described thus: BSK_BF4T_IL8: BioMAP Diversity Plus: BF4T Assay for Interleukin-8 (IL8) Biomarker Activity (AID 2284263). The note with it: primary human bronchial epithelial cells with fibroblasts. In outline:
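Human bronchial epithelial cells with dermal fibroblasts co-culture; IL-8 measured by ELISA 24 hours after dosing, fitted vs DMSO. Cytotoxicity tracked in parallel cultures by SRB total-protein staining.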

Read-out in test [14]: Interleukin-1 alpha (IL1a), IL1A (gene 3552)
The test can be described thus: BSK_BF4T_IL1a: BioMAP Diversity Plus: BF4T Assay for Interleukin-1 alpha (IL1a) Biomarker Activity (AID 2284264). The note with it: primary human bronchial epithelial cells with fibroblasts. In outline: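 ELISA read-out of IL-1α from bronchial epithelial cell/dermal fibroblast co-cultures 24 h after compound addition. Increases scored against DMSO negative control. Cytotoxicity monitored by sulforhodamine B staining of parallel cultures.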

Read-out in test [15]: Decorin, DCN (gene 1634)
Briefly: BSK_MyoF_Decorin: BioMAP Diversity Plus: MyoF Assay for Decorin Biomarker Activity (AID 2284265). To be noted: primary human lung fibroblasts. In outline:
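ELISA readout of decorin, 24 h post-dosing; primary human lung fibroblast (MyoF) culture; gain-of-signal fit vs DMSO baseline.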

Read-out in test [16]: KRT18 (gene 3875)
Briefly: BSK_BF4T_Keratin818: BioMAP Diversity Plus: BF4T Assay for Keratin 818 Biomarker Activity (AID 2284266). The note with it: primary human bronchial epithelial cells with fibroblasts. In a few lines:
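Keratin 8/18 levels quantified by ELISA after 24 h chemical treatment of bronchial epithelial cell/dermal fibroblast co-cultures, fitted in positive direction relative to DMSO. Parallel SRB staining tracks overt cytotoxicity.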

The nature of test [17]: BSK_MyoF_SRB: Viability Assessment in the BioMAP Diversity Plus: MyoF Assay (AID 2284267).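 Note: total protein by SRB absorbance in parallel cultures as cytotoxicity measure.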 To be noted: primary human lung fibroblasts. In outline:
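Lung fibroblast cultures, 24 h post-dose; fix 10% TCA, stain 0.1% SRB, read 560 nm. Signal = total protein as cytotoxicity measure; fitted relative to DMSO negative control.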

Read-out in test [18]: Matrix Metallopeptidase 1 (MMP1), MMP1 (gene 4312)
The test can be described thus: BSK_MyoF_MMP1: BioMAP Diversity Plus: MyoF Assay for Matrix Metallopeptidase 1 (MMP1) Biomarker Activity (AID 2284268). To be noted: primary human lung fibroblasts. In a few lines:
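Cells: human lung fibroblasts. Exposure: 24 h chemical dosing. Detection: ELISA for MMP1. Analysis: upward fitting against DMSO negative control.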

Read-out in test [19]: TIMP metallopeptidase inhibitor 1 (TIMP1), TIMP1 (gene 7076)
Briefly: BSK_MyoF_TIMP1: BioMAP Diversity Plus: MyoF Assay for TIMP metallopeptidase inhibitor 1 (TIMP1) Biomarker Activity (AID 2284269). The note with it: primary human lung fibroblasts. In a few lines:
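TIMP-1 levels were determined by ELISA in human lung fibroblasts treated for 24 h. DMSO served as negative control and baseline for upward curve fitting.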

Read-out in test [20]: Interferon-inducible T-cell alpha chemoattractant (ITAC), CXCL11 (gene 6373)
Briefly: BSK_hDFCGF_ITAC: BioMAP Diversity Plus: hDFCGF Assay for Interferon-inducible T-cell alpha chemoattractant (ITAC) Biomarker Activity (AID 2284251). To be noted: primary human foreskin fibroblasts. In outline: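 Measured by ELISA, the chemokine level serves as the endpoint in human skin fibroblast primary cultures 24 h after compound addition. Increases relative to DMSO-treated wells define activity.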

`C=C(C)C(=O)OCC(F)(F)C(F)(F)C(F)(F)C(F)F`: the result in test [1], in test [2], in test [3], in [4], in test [5] and in test [6] was inactive. The result in [7], in test [8], in test [9], in test [10], in test [11] and in test [12] was inactive. In addition, the result in test [13], in test [14], in test [15], in [16], in [17] and in test [18] was inactive. Moreover, the result in test [19] was inactive. Besides, the AC50 (usually the concentration at which the activity in the assay is half-maximal) in test [6] is 0.222 µM (active).

As for `O=C(O)CCC(F)(F)C(F)(F)C(F)(F)F`, the outcome in test [1], in test [20], in test [2], in test [3], in test [4] and in [5] was inactive. In addition, the result in [6], in test [7], in [8], in test [9], in test [10] and in test [11] was inactive. Moreover, the result in test [12], in test [13], in test [14], in test [15], in [16] and in test [17] was inactive. The result in [18] and in test [19] was inactive.

Turning to `OCC(F)(F)C(F)(F)C(F)(F)CO`, the result in [1], in [20], in test [2], in test [3], in test [4] and in [5] was inactive. For the same compound, the outcome in [6], in test [7], in test [8], in test [9], in test [10] and in [11] was inactive. The outcome in test [12], in test [13], in test [14], in test [15], in test [16] and in [17] was inactive. The outcome in [18] and in test [19] was inactive. The AC50 in [20] is 9.21 µM (active).
